Data on four compounds can be found in PubChem BioAssay (EPA / NIEHS).

The nature of assay [1]: CEETOX_H295R_PROG: CeeTox H295R High-throughput Steroidogenesis Assay for Progesterone (PROG) (AID 2283442).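 For AC50: human H295R adrenal cells primed with 10 µM forskolin before dosing; progesterone secreted into medium by H295R cells measured by HPLC-MS/MS.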 Conditions: actives raise or lower the signal. The method, boiled down:
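Steps: seed H295R cells and let them adhere overnight; prime 48 h with 10 uM forskolin; dose with compound in DMSO at 0.1% final for 48 h; extract medium steroids with MTBE; measure progesterone by LC-MS/MS. MTT viability was run in the same wells.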

Read-out in assay [2]: Tumor necrosis factor receptor superfamily member 6 (Homo sapiens) (UniProt P25445)
Nature of the assay: LTEA_HepaRG_FAS: Life Technologies and Expression Analysis (LTEA) Assay for Fas cell surface death receptor (FAS) using HepaRG (AID 2283447). Conditions: mRNA level, 48 h; actives raise or lower the signal. A digest of the protocol:
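FAS transcript level was measured by TaqMan qRT-PCR against three housekeeping genes after 48 h chemical exposure. Cells were HepaRG, 0.5% DMSO vehicle, with a top concentration of 100 uM and half-log dilutions over eight points, in duplicate.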

Read-out in assay [3]: Fatty acid synthase (Homo sapiens) (UniProt P49327)
Nature of the assay: LTEA_HepaRG_FASN: Life Technologies and Expression Analysis (LTEA) Assay for Fatty Acid Synthase (FASN) using HepaRG (AID 2283448). Conditions: mRNA level, 48 h; actives raise or lower the signal. A digest of the protocol: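 Cells were plated, cultured 48 h, switched to serum-free induction medium, then dosed in duplicate (max 100 uM, half-log dilutions, 0.5% DMSO) for 48 h. RNA was then isolated and FASN quantified by qRT-PCR.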

Read-out in assay [4]: Cyclin D2 (CCND2), CCND2 (gene 894)
Nature of the assay: LTEA_HepaRG_CCND2: Life Technologies and Expression Analysis (LTEA) Assay for Cyclin D2 (CCND2) using HepaRG (AID 2283449). Conditions: mRNA level, 48 h; actives raise or lower the signal. The method, boiled down: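 CCND2 transcript levels, quantified by qRT-PCR and normalised to three housekeeping genes, were fitted bidirectionally against 0.5% DMSO. HepaRG cultures were dosed 48 h in duplicate with an 8-point half-log series up to 100 uM.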

Read-out in assay [5]: Cyclin Dependent Kinase Inhibitor 1A (CDKN1A), CDKN1A (gene 1026)
The assay is described as follows: LTEA_HepaRG_CDKN1A: Life Technologies and Expression Analysis (LTEA) Assay for Cyclin Dependent Kinase Inhibitor 1A (CDKN1A) using HepaRG (AID 2283450). Conditions: mRNA level, 48 h; actives raise or lower the signal. The method, boiled down: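 Read-out is CDKN1A mRNA by TaqMan qRT-PCR, normalized to three housekeeping genes and fitted in both directions against the DMSO baseline. Human HepaRG cells were treated 48 h with test chemicals up to 100 uM in half-log steps, 0.5% DMSO.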

Read-out in assay [6]: catalase (CAT), CAT (gene 847)
Nature of the assay: LTEA_HepaRG_CAT: Life Technologies and Expression Analysis (LTEA) Assay for catalase (CAT) using HepaRG (AID 2283452). Conditions: mRNA level, 48 h; actives raise or lower the signal. A digest of the protocol:
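Expression of CAT was quantified by TaqMan qRT-PCR with ACTB/GAPDH/POLR2A normalization after 48 h chemical exposure of HepaRG. Eight-point half-log series, top 100 uM, in 0.5% DMSO; gain or loss fitted against vehicle.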

Read-out in assay [7]: flavin-containing dimethylaniline monooxygenases 3 (FMO3), FMO3 (gene 2328)
Nature of the assay: LTEA_HepaRG_FMO3: Life Technologies and Expression Analysis (LTEA) Assay for flavin-containing dimethylaniline monooxygenases 3 (FMO3) using HepaRG (AID 2283453). Conditions: mRNA level, 48 h; actives raise or lower the signal. A digest of the protocol: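 FMO3 transcript quantified by TaqMan qRT-PCR against three housekeeping genes after 48 h chemical exposure of HepaRG cells. Eight-point half-log series, top 100 uM, 0.5% DMSO vehicle; phenobarbital 1mM induction control; up- or down-regulation fitted.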

Read-out in assay [8]: Cytochrome P450 (CYP1A1), CYP1A1 (gene 1543)
Nature of the assay: LTEA_HepaRG_CYP1A1: Life Technologies and Expression Analysis (LTEA) Assay for Cytochrome P450 (CYP1A1) using HepaRG (AID 2283454). Conditions: mRNA level, 48 h; actives raise or lower the signal. The method, boiled down:
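HepaRG, 48 h post-plating switched to serum-free induction medium; 8-pt conc-response (top 100 uM, half-log, 0.5% DMSO), duplicates, 48 h. Lysis in RLT, TaqMan qRT-PCR for CYP1A1; gain or loss vs DMSO.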

Read-out in assay [9]: Forkhead box O1 (FOXO1), FOXO1 (gene 2308)
The assay is described as follows: LTEA_HepaRG_FOXO1: Life Technologies and Expression Analysis (LTEA) Assay for Forkhead box O1 (FOXO1) using HepaRG (AID 2283456). Conditions: mRNA level, 48 h; actives raise or lower the signal. A digest of the protocol: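 FOXO1 transcript quantified by qRT-PCR after 48 h chemical exposure (top 100 uM, half-log steps, 0.5% DMSO) of HepaRG cells, housekeeping-normalized (ACTB/GAPDH/POLR2A). Changes fitted in both directions relative to vehicle.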

Read-out in assay [10]: growth arrest and DNA damage 45 (GADD45A), GADD45A (gene 1647)
Nature of the assay: LTEA_HepaRG_GADD45A: Life Technologies and Expression Analysis (LTEA) Assay for growth arrest and DNA damage 45 (GADD45A) using HepaRG (AID 2283458). Conditions: mRNA level, 48 h; actives raise or lower the signal. A digest of the protocol:
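Transcript induction or loss, quantified by TaqMan qRT-PCR against three housekeeping genes, is the read-out. HepaRG cells received chemicals for 48 h across eight half-log concentrations from 100 uM in 0.5% DMSO; gain and loss fitted relative to DMSO.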

Read-out in assay [11]: ABC Transporter (ABCB1), ABCB1 (gene 5243)
Nature of the assay: LTEA_HepaRG_ABCB1: Life Technologies and Expression Analysis (LTEA) Assay for ABC Transporter (ABCB1) using HepaRG (AID 2283460). Conditions: mRNA level, 48 h; actives raise or lower the signal. The method, boiled down: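 ABCB1 transcript level measured by TaqMan qRT-PCR against three housekeeping genes after 48 h chemical exposure of differentiated HepaRG cells. Top concentration 100 uM, half-log steps, eight points, 0.5% DMSO vehicle; bidirectional fit relative to DMSO.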

Read-out in assay [12]: growth arrest and DNA damage 45 (GADD45B), GADD45B (gene 4616)
Nature of the assay: LTEA_HepaRG_GADD45B: Life Technologies and Expression Analysis (LTEA) Assay for growth arrest and DNA damage 45 (GADD45B) using HepaRG (AID 2283461). Conditions: mRNA level, 48 h; actives raise or lower the signal. A digest of the protocol: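 HepaRG, ~100,000 cells/well, 48 h plating; serum-free induction medium; cpd 100 uM top, half-log x8, 0.5% DMSO, duplicate, 48 h; lysis in RLT, RNA isolation, qRT-PCR; norm ACTB/GAPDH/POLR2A; bidirectional fit vs DMSO.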

Read-out in assay [13]: ABC Transporter (ABCC3), ABCC3 (gene 8714)
The assay is described as follows: LTEA_HepaRG_ABCC3: Life Technologies and Expression Analysis (LTEA) Assay for ABC Transporter (ABCC3) using HepaRG (AID 2283462). Conditions: mRNA level, 48 h; actives raise or lower the signal. A digest of the protocol:
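Human HepaRG, 48 h dosing, 8-pt half-log series from 100 uM, 0.5% DMSO vehicle, duplicates. ABCC3 mRNA by TaqMan qRT-PCR, housekeeping-normalized; bidirectional curve fit vs DMSO.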

Read-out in assay [14]: ABC Transporter (ABCC2), ABCC2 (gene 1244)
Nature of the assay: LTEA_HepaRG_ABCC2: Life Technologies and Expression Analysis (LTEA) Assay for ABC Transporter (ABCC2) using HepaRG (AID 2283464). Conditions: mRNA level, 48 h; actives raise or lower the signal. The method, boiled down: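 HepaRG, 48 h post-plating; serum-free induction medium; cpd 8-pt, 100 uM top, half-log, 0.5% DMSO, duplicate, 48 h. Readout: ABCC2 mRNA by qRT-PCR, norm. ACTB/GAPDH/POLR2A. Bidirectional fit vs DMSO baseline.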

Read-out in assay [15]: Broad substrate specificity ATP-binding cassette transporter ABCG2 (Homo sapiens) (UniProt Q9UNQ0)
Nature of the assay: LTEA_HepaRG_ABCG2: Life Technologies and Expression Analysis (LTEA) Assay for ABC Transporter (ABCG2) using HepaRG (AID 2283465). Conditions: mRNA level, 48 h; actives raise or lower the signal. A digest of the protocol: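 ABCG2 transcript was quantified by TaqMan qRT-PCR against three housekeeping genes in HepaRG cells. Cells were treated in duplicate for 48 h across an 8-point half-log series up to 100 uM, with 0.5% DMSO vehicle. Gain or loss versus DMSO was fit.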

Read-out in assay [16]: Cyclin D1 (CCND1), CCND1 (gene 595)
Nature of the assay: LTEA_HepaRG_CCND1: Life Technologies and Expression Analysis (LTEA) Assay for Cyclin D1 (CCND1) using HepaRG (AID 2283451).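 For AC50: differentiated human HepaRG liver cells in serum-free induction medium; TaqMan qRT-PCR transcript level normalised to ACTB GAPDH and POLR2A housekeeping genes.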 Conditions: mRNA level, 48 h; actives raise or lower the signal. The method, boiled down:
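HepaRG plated 48 h, medium switched to serum-free induction medium, chemicals added in duplicate (top 100 uM, half-log steps, 0.5% DMSO) for 48 h, cells lysed, RNA measured by TaqMan qRT-PCR.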

Read-out in assay [17]: CFLAR gene, CFLAR (gene 8837)
The assay is described as follows: LTEA_HepaRG_CFLAR: Life Technologies and Expression Analysis (LTEA) Assay for CFLAR gene using HepaRG (AID 2283455). Conditions: mRNA level, 48 h; actives raise or lower the signal. The method, boiled down:
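Transcript level by qRT-PCR (normalized to ACTB, GAPDH and POLR2A) after 48 h chemical exposure of HepaRG cells, top concentration 100 uM with half-log steps, 0.5% DMSO vehicle, duplicates; fitted bidirectionally against DMSO baseline.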

Read-out in assay [18]: Forkhead box O3 (FOXO3), FOXO3 (gene 2309)
Nature of the assay: LTEA_HepaRG_FOXO3: Life Technologies and Expression Analysis (LTEA) Assay for Forkhead box O3 (FOXO3) using HepaRG (AID 2283459). Conditions: mRNA level, 48 h; actives raise or lower the signal. The method, boiled down:
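FOXO3 transcript measured by qRT-PCR (normalized to ACTB, GAPDH, POLR2A) after 48 h exposure of HepaRG cells in serum-free induction medium. Duplicates, eight half-log concentrations up to 100 uM, 0.5% DMSO; gain or loss fitted against DMSO.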

Read-out in assay [19]: ABC Transporter (ABCB11), ABCB11 (gene 8647)
Nature of the assay: LTEA_HepaRG_ABCB11: Life Technologies and Expression Analysis (LTEA) Assay for ABC Transporter (ABCB11) using HepaRG (AID 2283463). Conditions: mRNA level, 48 h; actives raise or lower the signal. A digest of the protocol:
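ABCB11 transcript levels quantified by TaqMan qRT-PCR against three housekeeping genes after 48 h chemical exposure of HepaRG cultures. Concentrations up to 100 uM in half-log steps, 0.5% DMSO vehicle; both induction and suppression scored.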

Each structure is given as a SMILES string. Calls of active or inactive are those of the source. Rule for the calls: active = hit-call score of the fitted dose curve at least 0.9, where 1 is the maximum; inactive = score below 0.9.

Sequence of Broad substrate specificity ATP-binding cassette transporter ABCG2 (Homo sapiens) (Q9UNQ0 whole entry, looked up): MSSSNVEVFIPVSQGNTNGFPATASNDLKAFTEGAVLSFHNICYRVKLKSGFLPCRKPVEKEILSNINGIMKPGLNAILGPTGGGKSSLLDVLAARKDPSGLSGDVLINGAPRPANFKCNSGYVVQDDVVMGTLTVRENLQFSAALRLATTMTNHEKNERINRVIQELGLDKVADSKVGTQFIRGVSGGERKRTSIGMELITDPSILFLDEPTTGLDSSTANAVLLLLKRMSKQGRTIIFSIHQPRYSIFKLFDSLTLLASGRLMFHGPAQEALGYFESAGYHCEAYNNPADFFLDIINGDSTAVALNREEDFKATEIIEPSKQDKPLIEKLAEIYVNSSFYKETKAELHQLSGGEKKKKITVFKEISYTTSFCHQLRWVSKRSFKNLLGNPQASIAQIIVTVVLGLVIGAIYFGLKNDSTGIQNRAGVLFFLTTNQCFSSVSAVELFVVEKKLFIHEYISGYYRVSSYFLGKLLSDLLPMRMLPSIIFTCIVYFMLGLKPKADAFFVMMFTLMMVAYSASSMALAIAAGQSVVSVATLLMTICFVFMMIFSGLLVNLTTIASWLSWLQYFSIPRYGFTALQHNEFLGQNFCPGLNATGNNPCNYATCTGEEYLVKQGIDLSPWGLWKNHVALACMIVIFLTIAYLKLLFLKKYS
Sequence of Fatty acid synthase (Homo sapiens) (P49327 whole entry, looked up): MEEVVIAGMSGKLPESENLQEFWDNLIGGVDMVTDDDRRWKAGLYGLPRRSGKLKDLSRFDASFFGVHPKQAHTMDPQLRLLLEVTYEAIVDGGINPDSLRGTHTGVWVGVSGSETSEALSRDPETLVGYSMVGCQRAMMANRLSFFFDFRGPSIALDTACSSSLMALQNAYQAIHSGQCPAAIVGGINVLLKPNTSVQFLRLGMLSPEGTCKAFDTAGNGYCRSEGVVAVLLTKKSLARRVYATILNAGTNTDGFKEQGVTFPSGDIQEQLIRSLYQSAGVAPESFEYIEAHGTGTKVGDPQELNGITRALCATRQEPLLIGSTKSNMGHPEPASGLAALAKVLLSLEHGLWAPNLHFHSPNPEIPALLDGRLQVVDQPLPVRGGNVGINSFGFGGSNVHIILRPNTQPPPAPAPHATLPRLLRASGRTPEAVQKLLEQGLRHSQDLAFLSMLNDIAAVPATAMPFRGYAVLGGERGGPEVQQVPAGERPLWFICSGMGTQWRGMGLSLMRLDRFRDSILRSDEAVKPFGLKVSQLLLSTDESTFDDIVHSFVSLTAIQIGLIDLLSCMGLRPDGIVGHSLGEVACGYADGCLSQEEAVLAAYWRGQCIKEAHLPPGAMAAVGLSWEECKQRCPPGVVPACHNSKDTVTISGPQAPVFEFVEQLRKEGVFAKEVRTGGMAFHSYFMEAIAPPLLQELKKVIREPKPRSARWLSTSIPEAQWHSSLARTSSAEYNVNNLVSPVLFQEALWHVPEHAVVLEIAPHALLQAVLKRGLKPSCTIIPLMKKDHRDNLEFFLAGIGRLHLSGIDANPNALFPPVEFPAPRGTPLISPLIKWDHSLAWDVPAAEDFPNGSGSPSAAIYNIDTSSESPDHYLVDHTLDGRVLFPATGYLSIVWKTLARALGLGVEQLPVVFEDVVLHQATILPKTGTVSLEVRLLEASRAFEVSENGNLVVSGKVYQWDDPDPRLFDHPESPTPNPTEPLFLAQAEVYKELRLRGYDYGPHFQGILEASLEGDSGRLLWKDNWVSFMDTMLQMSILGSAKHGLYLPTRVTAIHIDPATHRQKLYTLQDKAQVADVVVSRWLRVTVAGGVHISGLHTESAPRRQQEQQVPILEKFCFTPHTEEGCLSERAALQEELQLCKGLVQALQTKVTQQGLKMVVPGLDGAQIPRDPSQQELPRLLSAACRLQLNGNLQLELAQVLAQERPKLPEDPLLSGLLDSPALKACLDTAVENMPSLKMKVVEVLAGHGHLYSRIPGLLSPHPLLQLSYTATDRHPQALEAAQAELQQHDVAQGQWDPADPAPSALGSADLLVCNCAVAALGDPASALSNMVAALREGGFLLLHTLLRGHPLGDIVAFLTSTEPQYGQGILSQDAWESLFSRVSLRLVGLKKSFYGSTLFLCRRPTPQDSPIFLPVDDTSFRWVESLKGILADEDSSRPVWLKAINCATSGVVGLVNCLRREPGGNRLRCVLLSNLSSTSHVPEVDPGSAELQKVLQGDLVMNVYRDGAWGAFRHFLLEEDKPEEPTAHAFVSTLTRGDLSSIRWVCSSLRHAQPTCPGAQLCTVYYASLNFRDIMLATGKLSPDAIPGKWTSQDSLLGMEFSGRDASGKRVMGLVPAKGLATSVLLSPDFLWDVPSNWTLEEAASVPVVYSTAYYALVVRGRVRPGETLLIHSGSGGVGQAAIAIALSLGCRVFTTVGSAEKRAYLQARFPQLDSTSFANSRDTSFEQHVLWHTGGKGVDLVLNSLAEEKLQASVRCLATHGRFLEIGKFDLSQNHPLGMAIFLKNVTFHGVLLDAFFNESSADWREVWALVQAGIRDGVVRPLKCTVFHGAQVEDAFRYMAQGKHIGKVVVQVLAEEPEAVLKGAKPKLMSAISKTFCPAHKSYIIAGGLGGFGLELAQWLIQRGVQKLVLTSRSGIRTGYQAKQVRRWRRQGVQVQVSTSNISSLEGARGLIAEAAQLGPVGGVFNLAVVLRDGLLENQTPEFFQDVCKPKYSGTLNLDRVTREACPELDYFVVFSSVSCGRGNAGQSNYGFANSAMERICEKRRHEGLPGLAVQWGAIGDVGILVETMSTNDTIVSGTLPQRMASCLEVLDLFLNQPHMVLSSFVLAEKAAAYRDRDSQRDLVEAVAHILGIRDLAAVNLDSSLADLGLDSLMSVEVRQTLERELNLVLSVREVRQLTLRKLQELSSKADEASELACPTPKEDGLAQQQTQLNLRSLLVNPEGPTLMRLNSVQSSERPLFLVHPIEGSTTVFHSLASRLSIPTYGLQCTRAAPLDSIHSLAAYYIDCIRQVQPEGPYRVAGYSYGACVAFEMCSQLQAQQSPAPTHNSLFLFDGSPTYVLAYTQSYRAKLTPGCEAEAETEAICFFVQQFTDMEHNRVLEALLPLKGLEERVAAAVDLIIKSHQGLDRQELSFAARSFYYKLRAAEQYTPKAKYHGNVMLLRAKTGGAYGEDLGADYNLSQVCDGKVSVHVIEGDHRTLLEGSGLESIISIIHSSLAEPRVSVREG

Take `Cc1nc(C)nc(N2C[C@@H](C)N(c3ccnc([C@@H](C)O)n3)[C@@H](C)C2)n1`: the compound was called inactive in assay [1], in assay [2], in [3], in assay [4], in assay [5] and in [6]. Also, the outcome in assay [7], in assay [8], in assay [9], in assay [10], in assay [11] and in assay [12] was inactive. Moreover, the result in assay [13], in assay [14] and in [15] was inactive.
`CC(CO)OC(C)CO` (centres undefined) (tested in a mixture with another compound): the result in assay [2], in [3], in [4], in [5], in assay [16] and in [6] was inactive. Besides, the result in assay [7], in assay [17], in assay [9], in assay [10], in [18] and in assay [11] was inactive. Also, the compound was called inactive in [12], in assay [13], in assay [19] and in [15]. For the same compound, the AC50 (commonly the midpoint of the concentration-response curve, whichever way the signal moves) in assay [8] was 50 µM (active).
On to `CN1CCN(Cc2cc(-c3ccc4[nH]c(=O)oc4c3)co2)[C@@H](c2ccc(F)cc2)C1`, for which the AC50 in assay [1] was 14.1 µM (active); in [16] it was 82.5 µM (active); in assay [6], 81.7 µM (active); in [8], 61.3 µM (active); in assay [9], 82.2 µM (active); in assay [13] it was 78 µM (active). For the same compound, the half-maximal activity concentration (AC50) in assay [19] was 67.9 µM (active). Moreover, the outcome in assay [2], in assay [3], in assay [4], in [5], in assay [7] and in assay [17] was inactive. In addition, the compound was classed as inactive in assay [10], in [11], in [12] and in assay [15].
Turning to `CN1CCCC1=O`, the outcome in assay [2], in assay [3], in assay [4], in [5], in assay [16] and in assay [6] was inactive. For the same compound, the compound was called inactive in [7], in assay [9], in [10], in [11], in assay [12] and in assay [13]. Also, the compound was called inactive in assay [19] and in [15]. The AC50 in assay [8] was 50 µM (active).
